Test results reported in PubChem BioAssay (NCI).
About 83,000 compounds went through this panel and 20% of them were active in at least one assay; those are over-represented in the sample as a whole.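 In brief: 96-well plates, 48 h treatment, single concentration, percent growth endpoint.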 Active and inactive are the calls of the source. The calls were made as follows: active = growth percent below 10; inactive = the rest.

Legend:
Assay in all cases: NCI-60 one-dose screen, 48 h (100 = growth as untreated, 0 = no growth, -100 = all killed)
Details in all cases: 10 µM unless noted
SR leukemia = test system: SR leukemia
OVCAR-8 ovarian = test system: OVCAR-8 ovarian
OVCAR-5 ovarian = test system: OVCAR-5 ovarian
OVCAR-4 ovarian = test system: OVCAR-4 ovarian
SK-OV-3 ovarian = test system: SK-OV-3 ovarian
IGROV1 ovarian = test system: IGROV1 ovarian
OVCAR-3 ovarian = test system: OVCAR-3 ovarian
HS 578T breast = test system: HS 578T breast
NCI/ADR-RES ovarian = test system: NCI/ADR-RES ovarian
T-47D breast = test system: T-47D breast
BT-549 breast = test system: BT-549 breast
MDA-MB-435 melanoma = test system: MDA-MB-435 melanoma
SW-620 colon = test system: SW-620 colon
MCF7 breast = test system: MCF7 breast
HCT-116 colon = test system: HCT-116 colon
HCC-2998 colon = test system: HCC-2998 colon
KM12 colon = test system: KM12 colon
RPMI-8226 leukemia = test system: RPMI-8226 leukemia

Measured: growth

COc1ccc(-c2ccc(C)n2-c2ccc(-c3nc4cc(Cl)ccc4s3)cc2)cc1
inactive: SR leukemia 76.9% | OVCAR-8 ovarian 104% | OVCAR-5 ovarian 74.6% | OVCAR-4 ovarian 84.8% | SK-OV-3 ovarian 96.7% | IGROV1 ovarian 54.9% | OVCAR-3 ovarian 109% | HS 578T breast 103% | NCI/ADR-RES ovarian 95.8% | T-47D breast 66.8% | BT-549 breast 116% | MDA-MB-435 melanoma 95.1% | SW-620 colon 103% | MCF7 breast 48.3% | HCT-116 colon 97.4% | HCC-2998 colon 92.3% | KM12 colon 89.1%

Cc1[nH]c2ccc(F)cc2c1CCNC(=O)C1CCN(C(=O)c2ccccc2)CC1
inactive: SR leukemia 97.3% [25 µM] | RPMI-8226 leukemia 10% [25 µM] | OVCAR-5 ovarian 95.1% [25 µM] | OVCAR-4 ovarian 78.6% [25 µM] | IGROV1 ovarian 82.5% [25 µM] | HS 578T breast 87.7% [25 µM] | NCI/ADR-RES ovarian 95.5% [25 µM] | T-47D breast 68.9% [25 µM] | BT-549 breast 93.5% [25 µM] | MDA-MB-435 melanoma 96.7% [25 µM] | SW-620 colon 96.5% [25 µM] | MCF7 breast 93.9% [25 µM] | HCT-116 colon 93.3% [25 µM] | HCC-2998 colon 104% [25 µM] | KM12 colon 95.6% [25 µM]

COc1ccc(C(=O)c2cc(OC)c3c(c2)OCO3)cc1O
active: SR leukemia 9.89% | OVCAR-3 ovarian -41.7% | NCI/ADR-RES ovarian 2.68% | HCT-116 colon 7.71% | KM12 colon 4.48%
inactive: RPMI-8226 leukemia 24.7% | OVCAR-4 ovarian 37.7% | IGROV1 ovarian 27.9% | HS 578T breast 12.2% | T-47D breast 56.9% | BT-549 breast 54.5% | SW-620 colon 24.6% | MCF7 breast 17.1% | HCC-2998 colon 16.2%

CCC(C)/C(=C\C#N)NCCCN/C(=C/C#N)C(C)CC (stereo not given)
inactive: SR leukemia 90.4% | OVCAR-8 ovarian 100% | OVCAR-5 ovarian 102% | OVCAR-4 ovarian 109% | SK-OV-3 ovarian 105% | IGROV1 ovarian 102% | OVCAR-3 ovarian 126% | HS 578T breast 101% | NCI/ADR-RES ovarian 105% | T-47D breast 97% | BT-549 breast 105% | MDA-MB-435 melanoma 105% | SW-620 colon 107% | MCF7 breast 100% | HCT-116 colon 91.1% | HCC-2998 colon 99.1% | KM12 colon 105%

COc1ccc(-c2c(N)n[nH]c2-c2cc(OC)c3c(c2)OCCO3)cc1
active: SR leukemia -6.97%
inactive: RPMI-8226 leukemia 74.7% | OVCAR-4 ovarian 101% | SK-OV-3 ovarian 90.2% | IGROV1 ovarian 85.9% | OVCAR-3 ovarian 76.2% | HS 578T breast 86.2% | NCI/ADR-RES ovarian 63.8% | T-47D breast 66.1% | BT-549 breast 74.4% | SW-620 colon 48% | MCF7 breast 57.6% | HCT-116 colon 57.2% | HCC-2998 colon 75% | KM12 colon 40.4%

CN1C(=O)N(C)C2C1NN=c1s/c(=C\C=C\c3ccccc3)c(=O)n12 (stereo not given)
active: MDA-MB-435 melanoma 4.66% | MCF7 breast -94.6%
inactive: SR leukemia 24.3% | RPMI-8226 leukemia 84.9% | OVCAR-5 ovarian 85.9% | OVCAR-4 ovarian 81.9% | SK-OV-3 ovarian 65.7% | IGROV1 ovarian 50.7% | OVCAR-3 ovarian 12% | HS 578T breast 59.6% | NCI/ADR-RES ovarian 36.4% | T-47D breast 53.1% | BT-549 breast 55.2% | SW-620 colon 40% | HCT-116 colon 31.8% | HCC-2998 colon 63.1% | KM12 colon 23.2%

CC(C)CSc1nc(NN)c(C#N)c(-c2ccc(F)cc2)n1
inactive: SR leukemia 74.8% | OVCAR-8 ovarian 72% | OVCAR-5 ovarian 89.4% | OVCAR-4 ovarian 57.8% | SK-OV-3 ovarian 60.9% | IGROV1 ovarian 72.5% | OVCAR-3 ovarian 59.1% | HS 578T breast 78.3% | NCI/ADR-RES ovarian 50.8% | T-47D breast 66.7% | BT-549 breast 85.3% | MDA-MB-435 melanoma 78.9% | SW-620 colon 91.9% | MCF7 breast 73.8% | HCT-116 colon 68.9% | HCC-2998 colon 54.4% | KM12 colon 58.1%

O=C1NN(C(=O)c2ccc(Cl)cc2)C(c2ccccc2)=N/C1=C\c1cn(-c2ccccc2)nc1-c1ccccc1
inactive: SR leukemia 90% | RPMI-8226 leukemia 117% | OVCAR-5 ovarian 93.4% | OVCAR-4 ovarian 96.8% | SK-OV-3 ovarian 102% | IGROV1 ovarian 95.1% | OVCAR-3 ovarian 112% | NCI/ADR-RES ovarian 92.9% | T-47D breast 90.4% | BT-549 breast 101% | MDA-MB-435 melanoma 71.4% | SW-620 colon 101% | HCT-116 colon 82.4% | HCC-2998 colon 101% | KM12 colon 98.6%

CCOC(=O)NNC(=S)Nc1ccccc1
inactive: SR leukemia 110% | OVCAR-8 ovarian 102% | OVCAR-5 ovarian 116% | OVCAR-4 ovarian 100% | SK-OV-3 ovarian 111% | IGROV1 ovarian 107% | OVCAR-3 ovarian 116% | HS 578T breast 103% | NCI/ADR-RES ovarian 106% | T-47D breast 113% | BT-549 breast 103% | MDA-MB-435 melanoma 94.9% | SW-620 colon 110% | MCF7 breast 100% | HCT-116 colon 104% | HCC-2998 colon 117% | KM12 colon 106%

CCOC(=O)c1c(NS(=O)(=O)c2ccc(C)cc2)sc2c1CCC1(C2)OCCO1
inactive: SR leukemia 94.3% | OVCAR-8 ovarian 95.7% | OVCAR-5 ovarian 88.8% | OVCAR-4 ovarian 91.4% | SK-OV-3 ovarian 90.1% | IGROV1 ovarian 109% | OVCAR-3 ovarian 103% | HS 578T breast 81.3% | NCI/ADR-RES ovarian 98% | T-47D breast 81.3% | BT-549 breast 93.8% | MDA-MB-435 melanoma 101% | SW-620 colon 90.7% | MCF7 breast 93.2% | HCT-116 colon 95.9% | HCC-2998 colon 92% | KM12 colon 88.8%

CC(C)OC(=O)N1CCOCC1
inactive: SR leukemia 109% | RPMI-8226 leukemia 107% | OVCAR-4 ovarian 95.5% | SK-OV-3 ovarian 98.1% | OVCAR-3 ovarian 115% | HS 578T breast 97.5% | NCI/ADR-RES ovarian 108% | BT-549 breast 101% | MDA-MB-435 melanoma 117% | SW-620 colon 95.4% | MCF7 breast 100% | HCT-116 colon 102% | HCC-2998 colon 104% | KM12 colon 100%

COc1ccc(/C(C#N)=C/c2cc(OC)c(OC)c(OC)c2)cc1
active: MDA-MB-435 melanoma -48.8%
inactive: SR leukemia 11.8% | RPMI-8226 leukemia 31.2% | OVCAR-5 ovarian 65.6% | OVCAR-4 ovarian 87.8% | SK-OV-3 ovarian 47.6% | IGROV1 ovarian 44.9% | OVCAR-3 ovarian 36.1% | HS 578T breast 91.4% | NCI/ADR-RES ovarian 20.7% | T-47D breast 44.1% | BT-549 breast 40.7% | SW-620 colon 26.3% | MCF7 breast 18.6% | HCT-116 colon 20.2% | HCC-2998 colon 72% | KM12 colon 29.3%

COc1ccc(CCNC2=CC(=O)CCC2)cc1OC
inactive: SR leukemia 85.9% | OVCAR-8 ovarian 106% | OVCAR-5 ovarian 105% | OVCAR-4 ovarian 115% | SK-OV-3 ovarian 105% | IGROV1 ovarian 113% | OVCAR-3 ovarian 105% | HS 578T breast 94.6% | NCI/ADR-RES ovarian 102% | T-47D breast 100% | BT-549 breast 103% | MDA-MB-435 melanoma 110% | SW-620 colon 101% | MCF7 breast 105% | HCT-116 colon 106% | HCC-2998 colon 106% | KM12 colon 99%

CCOC(=O)C1C(=O)C=C(c2ccc(OC)cc2)CC1c1sc(N(C)Cc2ccccc2)nc1Cl (stereo not given)
inactive: SR leukemia 81% | OVCAR-8 ovarian 80.9% | OVCAR-5 ovarian 86.2% | OVCAR-4 ovarian 78.2% | SK-OV-3 ovarian 90% | IGROV1 ovarian 104% | OVCAR-3 ovarian 87.5% | HS 578T breast 49.2% | NCI/ADR-RES ovarian 88.2% | T-47D breast 64.2% | BT-549 breast 94.4% | MDA-MB-435 melanoma 85.1% | SW-620 colon 82.9% | MCF7 breast 83.5% | HCT-116 colon 71.9% | HCC-2998 colon 98.9% | KM12 colon 81.4%

CC(C)(C)n1cc(-c2ccnc(NCCCNS(=O)(=O)c3ccc(Cl)cc3)c2)c(-c2cccc(O)c2)n1
active: SR leukemia -34.5% | RPMI-8226 leukemia -29.7% | OVCAR-5 ovarian -20.5% | IGROV1 ovarian 8.56% | OVCAR-3 ovarian 4.31% | HS 578T breast -12.2% | T-47D breast 5.38% | SW-620 colon -38% | MCF7 breast -12.1% | HCT-116 colon 6.49% | HCC-2998 colon -81.5% | KM12 colon -36.5%
inactive: OVCAR-4 ovarian 23.4% | SK-OV-3 ovarian 37.4% | NCI/ADR-RES ovarian 12.2% | MDA-MB-435 melanoma 15.6%

N#Cc1c(Nc2ccccc2)nc2n(c1=O)-c1ccccc1Sc1ccccc1-2
inactive: SR leukemia 59.6% | RPMI-8226 leukemia 66.7% | OVCAR-5 ovarian 110% | OVCAR-4 ovarian 58.4% | SK-OV-3 ovarian 94.8% | IGROV1 ovarian 64.1% | OVCAR-3 ovarian 69.4% | HS 578T breast 97.9% | NCI/ADR-RES ovarian 85.5% | T-47D breast 55.9% | BT-549 breast 82.3% | MDA-MB-435 melanoma 82.8% | SW-620 colon 99.2% | HCT-116 colon 82.9% | HCC-2998 colon 102% | KM12 colon 97.9%

CN1CCN(Cc2ccc(NC(=O)c3nc4ccc5[nH]ncc5c4c4c3CCC4)cc2C(F)(F)F)CC1
inactive: OVCAR-4 ovarian 68.3% | SK-OV-3 ovarian 93.8% | HS 578T breast 85.9% | BT-549 breast 91.6%
active: SR leukemia -31.6% | OVCAR-8 ovarian -53.8% | OVCAR-5 ovarian 3.19% | IGROV1 ovarian -80.9% | OVCAR-3 ovarian -91.3% | NCI/ADR-RES ovarian -40.8% | T-47D breast -26.4% | MDA-MB-435 melanoma -91.4% | SW-620 colon -56.2% | MCF7 breast -29.7% | HCT-116 colon -94.2% | HCC-2998 colon -10.5% | KM12 colon -79.8%
